This assay has as its system VDR:RXRa (NR concentration 270 nM, RXRa partner concentration 90 nM). The assay is described as follows: PBM binding z-score (relative to random genomic background probes); higher = stronger binding; sequences stand for … in GC…GCGATTGACAGCGTAGAATGAAGG
The protocol: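 Protein-binding microarray (Agilent 4x180K custom design, double-stranded 60-nt probes: 5' GC cap, 34-nt variable region, 24-nt constant primer region; full probe sequence given). Purified or IVT nuclear receptor:RXRα heterodimers (3:1 NR:RXRα, mostly 270:90 nM) or homodimers were incubated for 1 h in PBS with 2% milk and no ligand, then detected with Alexa488 antibodies. Fluorescence from o1-orientation probes (~5 replicates averaged) was converted to z-scores against 500 random hg19 background probes. Variable regions are seed direct-repeat (DR0–DR5) sites, all their single-nucleotide variants and half-site ablations.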
ATACCAAGGTTATCGTGAGGTCGTTGATACTAAC yielded a PBM binding z-score of 4.98.

The sequence CCGAGTAGGTTACGAGGGCGCATTCAGTGCGAAT showed a PBM binding z-score of 0.78.

With ACTAACAGGCCAAGGGTCACTCAAGATTAGTCCG, the PBM binding z-score was determined as 3.07.

As to CAAACTAGGTCAAGGTCAAATTCGGTTTGTGCCA, the PBM binding z-score stood at 5.06.

Take CGAACTAGGTCGAAGGACAGTGAAAGGCGACGTA: the PBM binding z-score was -0.183.

Turning to CGAACTAGGTCACCAGAACAGTGAAGAGGTTGGA, the PBM binding z-score was 1.86.

Sequence CTTTGTAGGTTAAGGGGGTCATTCAGTTTGAAAG showed a PBM binding z-score of 7.48.

In turn, CGTCTAAGGTCAAAGGTCAGTGAAGAGATGACGG yielded a PBM binding z-score of 6.78.

Turning to CAAACCAGGTCACGAAAGGTCAAAGTCGAATGAC, the PBM binding z-score was 7.16.

In turn, CTCGAAAGGTCGTGCTTAGGTGAGTATACCAAAC returned a PBM binding z-score of 3.36.

AGTCAAAGTTGATCTAGGTAACGTAAGATATGCT showed a PBM binding z-score of 0.0495.

In the case of CGAACTATGTCAAGGACAGTGAATCTCCGCACGC, the PBM binding z-score is -0.248.

TCTCGGAGGACACGAAAAGTCAGAGCTCGACATC: the PBM binding z-score was -0.0283.

As for CCTACTGGGCCACTCAGAGGTCATTGATCATATG, the PBM binding z-score is 4.06.

As to CGAACTAGGTCAAAGTACAGTGAAAGGCGACGTA, the PBM binding z-score is 1.84.

AGTCAAAGTTCACGACGAGGTAACGTAAAGCACG registered a PBM binding z-score of 5.05.

TCTCGGAGGACACGAAAGGGCAGAGCTCGACATC displayed a PBM binding z-score of -0.0327.

For the sequence CGAACTAGGTCACCAGGACAGTTAAGAGGTTGGA, the PBM binding z-score was 2.11.

Consider CTATGTAGGTTAAGGGGGTCGTTCAGTTTGAAAG, for which the PBM binding z-score is 6.43.

CAAACTAGGTCACAGAGGTTAAAGTCCGTGCGTA: the PBM binding z-score worked out at 6.72.

In the case of ATCGAAGGGTCGAAGGTGAGTATACCCACCCGAA, the PBM binding z-score was 1.66.

TCTTGTTGATCAAAGGTTAAGAAAGCCGAAGCCT registered a PBM binding z-score of 1.56.

CAAACTAGGTCACAGGGGTCAAAGTCCGTGCGTA displayed a PBM binding z-score of 8.24.

Consider TAGCCTAGGTCATTCAGGGGGCAGTATAGAAAGC, for which the PBM binding z-score worked out at 4.82.

On to TCTTGTAGATCAAAGGTTAAGACAGCCGAAGCCT, for which the PBM binding z-score was 1.68.

As for CCGAGTAGGTTACGAGGGGCCATTCAGTGCGAAT, the PBM binding z-score turned out to be 3.09.

As for GATTACGGGTCAAAGGTTATAGCATGAATAGAAT, the PBM binding z-score turned out to be 5.82.

As to CCTCGGAGGTCAGAAGGTCAGAGCTGTCCGCTTT, the PBM binding z-score was determined as 4.38.

Consider CCTACTGGGTCATTCAGAGGTCATTGATCATATG, for which the PBM binding z-score was determined as 6.25.

As for TATACAGGATCAAAGGCCAGAGTACGAATGTCGA, the PBM binding z-score is 0.61.

In turn, ATATGTAGGTTACGGTCATTCAGAAAGTAGGGAA showed a PBM binding z-score of 1.54.

CTCGAAAGGGCGTGCTCAGGTGAGTATACCAAAC came in with a PBM binding z-score of -0.0475.

In turn, CCGAGTGGGTTACGAGGGGGCATTCAGTGCGAAT came in with a PBM binding z-score of 5.13.

In turn, CCTTACGGGTCACTCCAGGTTCTAGCATCGGAGT registered a PBM binding z-score of 3.59.

Regarding CGAACTAGGTCAGAACAGTACAGTGAAGGATGAT, the PBM binding z-score was determined as 0.879.

CCTTACGGGTCACTCCATGTTATAGCATCGGAGT came in with a PBM binding z-score of 3.02.

In turn, CGTCCAAGGTCAGCAGGTCAGAGAAAGCGACGTG displayed a PBM binding z-score of 3.98.

In turn, TAGCCTAGGTTATGCGGGCCAGTATAGTGTCGGC came in with a PBM binding z-score of -0.0997.

As to TAGCCTAGGTCATGCGGGCCAGCATAGTGTCGGC, the PBM binding z-score was determined as 2.7.

ATATCTAGGTAAAAGTTCAGTGAATCCCGAGGAT yielded a PBM binding z-score of 1.59.

For the origin of these results see the supplement of paper PMC6555819.
